Measured values taken from PubChem BioAssay (NCATS).
Inconclusive results are not listed. Activity calls are given as the source filed them.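 Rule for the calls: active = compounds whose dose-response curve shows a full or clear partial loss of cell viability, called from curve shape rather than a numeric limit; inconclusive = weak partial curves or an effect only at the top dose; inactive = no dose-dependent loss of viability.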

Test: Cell Viability - Hek293 (AID 427);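 note: cells exposed to compound for 40 hours at 37 °C before reading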
Settings: qHTS
Description: NIH Chemical Genomics Center [NCGC]
NIH Molecular Libraries Screening Centers Network [MLSCN]
National Institutes of Environmental Health Sciences [NIEHS]
National Toxicology Program [NTP]
We have developed a 1536-well cell-based assay for quantitative high throughput screening (qHTS) against a number of cell lines to determine in vitro cytotoxicity of small molecules. This particular assay uses the Hek 293 cell line which is derived from human embryonic kidney cells (transformed with adenovirus).
NCGC Assay Protocol Summary:
The CellTiter-Glo luminescent cell viability assay (Promega) is a homogeneous method to measure the number of viable cells in culture. The end point readout of this assay is based on quantitation of intracellular ATP, an indicator of metabolic activity, using the luciferase reaction. Luciferase catalyzes the oxidation of beetle Luciferin to oxyluciferin and light in the presence of ATP. The luminescent signal is proportional to amount of ATP present.
Using the CellTiter-Glo luminescent cell viability assay, the amount of cellular ATP was measured in the Hek293 cell line with complete culture medium following compound treatment for 40 hours. The assay was performed in opaque white Kalypsys 1536-well plates. In the screen, tamoxifen and doxorubicin were used as positive controls. Library compounds were measured for their ability to cause acute toxicity in the cell line, as reflected by a decrease in intracellular ATP levels, in a concentration-dependent manner. Data were normalized to the controls for basal activity (DMSO only) and 100% inhibition (100 uM tamoxifen). AC50 values were determined from concentration-response data modeled with the standard Hill equation.
qHTS protocol fo CellTiter Glo Hek 293 cellular assay
[Step] [Parameter] [Value] [Description]
2. Time; 5 hr; 37 °C incubation
4. Controls; 23 nL; Tamoxifen 0.34 uM to 100 uM & Doxorubicin 0.02 nM to 100 uM
5. Time; 40 hr; 37 °C incubation
6. Reagent; 5 uL; CellTiter Glo reagent
7. Time; 20 min; Room Temperature
8. Detection; Luminescence; Viewlux plate reader
Keywords: cell viability, cytotoxicity, Hek293 cell line, luminescence, NTPHTS, NTPHTS_NCGC, NIEHS, EPA, DSSTox, MLSMR, MLSCN, NIH Roadmap, qHTS, NCGC
Potency is the fitted concentration of half-maximal effect.

Compound | Potency
Nc1cc([N+](=O)[O-])ccc1O | > 92 µM (inactive)
c1ccc(CSCc2ccccc2)cc1 | > 92 µM (inactive)
O=[N+]([O-])c1ccccc1Nc1ccccc1 | > 92 µM (inactive)
C1CCCNCC1 | > 92 µM (inactive)
O=[N+]([O-])c1cccc(I)c1 | > 92 µM (inactive)
Cc1cc(=O)oc2cc(O)cc(O)c12 | > 92 µM (inactive)
Oc1c(Cl)cc(Cl)c(Cl)c1Cl | > 92 µM (inactive)
CCN(CC)c1ccc2c(C)cc(=O)oc2c1 | > 92 µM (inactive)
OC1CCCCC1 | > 92 µM (inactive)
Cc1cccnc1 | > 92 µM (inactive)
Brc1cc(Br)c(Oc2cc(Br)c(Br)cc2Br)cc1Br | > 92 µM (inactive)
CCCC(=O)OC(=O)CCC | > 92 µM (inactive)
CCCCCCN | > 92 µM (inactive)
C[Si](C)(C)Cl | > 92 µM (inactive)
C=CC1CO1 (stereo not given) | > 92 µM (inactive)
CC(=O)OC1CC(C)OC(C)O1 (stereo not given) | > 92 µM (inactive)
c1ccncc1 | > 92 µM (inactive)
C=CC(C)(O)CCCC(C)CCCC(C)CCCC(C)C (stereo not given) | > 92 µM (inactive)
CC(C)COC(=O)COc1cc(Cl)c(Cl)cc1Cl | > 92 µM (inactive)
Clc1nc2ccccc2nc1Cl | > 92 µM (inactive)

Compound | Potency
Oc1ccc2c(c1)OCO2 | > 92 µM (inactive)
CC1=C(/C=C/C(C)=C/C=C/C(C)=C/C=O)C(C)(C)CCC1 | 53.9 µM (active)
c1ccc(Nc2cccc3ccccc23)cc1 | > 92 µM (inactive)
CCCCCCCCOc1ccc(C(=O)O)cc1 | > 92 µM (inactive)
O=C=Nc1ccc(Cl)c(Cl)c1 | 38.9 µM (active)
O=C(Cl)c1ccc([N+](=O)[O-])cc1 | > 92 µM (inactive)
CC(C)OCC1CO1 (stereo not given) | > 92 µM (inactive)
N=C1C=CC(=C(c2ccc(N)cc2)c2ccc(N)cc2)C=C1 | 19.6 µM (active)
Cc1ccccc1OCC1CO1 (stereo not given) | > 92 µM (inactive)
O=[N+]([O-])c1ccc(F)cc1F | > 92 µM (inactive)
CCc1ccc(C(c2ccc(CC)cc2)C(Cl)Cl)cc1 | > 92 µM (inactive)
CC(=O)OC(C(=O)c1ccccc1)c1ccccc1 (stereo not given) | > 92 µM (inactive)
Nc1cc(C(=O)O)c(O)c(S(=O)(=O)O)c1 | > 92 µM (inactive)
CC(=O)CC(=O)Nc1ccccc1 | > 92 µM (inactive)
NC(=O)c1ccc([N+](=O)[O-])cc1 | > 92 µM (inactive)
O=C(OCc1ccccc1)c1ccccc1O | > 92 µM (inactive)
Nc1ccc2c(c1)C(=O)c1ccccc1C2=O | > 92 µM (inactive)
Cc1c(N)cccc1Cl | > 92 µM (inactive)
CC/C=C/C/C=C/C/C=C/CCCCCCCC(=O)OCC | > 92 µM (inactive)
OCC(CBr)(CBr)CBr | > 92 µM (inactive)
